Laboratory results published in the OligoGym collection.

Biological target: DTX1
Assay: pooled miR-30 sensor sort-seq; sequence = guide strand
Conditions: shRNA

First: TAGATGAGGTAGCAGAAGCCTA
Second: TTGGATCCAAACTCGGTCTTGT
The sensor-assay potency score (higher = more potent) of the first is lower: -1.12 for the first, 0.0701 for the second.

Sequence TTGTTGGGTAGATAGCAGTGGC has a sensor-assay potency score (higher = more potent) of -0.92.

Biological target: DTX3L
Assay: as above
Conditions: shRNA

Compared with TATTCTTTCAATGTCTTGGAAG, TAGAACATACTGCTTCGCCTTT is higher in sensor-assay potency score (higher = more potent): -0.89 for the first, -0.506 for the second.

First: TTGTGGTGAATATCATTCCAAG
Second: TAAAGAGACACATTCTTGCTTC
The sensor-assay potency score (higher = more potent) of the first is lower: -1.27 for the first, 0.883 for the second.

First: TTCGTCAACAAGTATTTGGTGC
Second: TAGCTCTCCAGCTTCCTTCGTA
The sensor-assay potency score (higher = more potent) of the first is higher: 0.16 for the first, 0.0161 for the second.

Compared with TTGAGGTCTCGTGTTCTTCTTT, TTCGATCTCTGATATCTCCTGT is higher in sensor-assay potency score (higher = more potent): -0.195 for the first, 0.612 for the second.

Compared with TTTTTCAACACTCTCTCCTTAG, TTGGAAGTCACCACACACCTTC is higher in sensor-assay potency score (higher = more potent): -0.54 for the first, 0.463 for the second.

Compared with TTTGTGGTGAATATCATTCCAA, TTCCAGGGTATCTCTTTCCTGG is lower in sensor-assay potency score (higher = more potent): -0.425 for the first, -0.87 for the second.

Biological target: DUSP22
Assay: as above
Conditions: shRNA

First: TCTTCCTTCAGCCACTGCCGAT
Second: ATACTGATGGACCTCATGCTTC
The sensor-assay potency score (higher = more potent) of the first is lower: -1.53 for the first, -1.22 for the second.

First: TTAGTTCTCAACATAAACATGA
Second: ATATGTGTCACCTTGTTCTTGC
The sensor-assay potency score (higher = more potent) of the first is lower: -0.0599 for the first, 0.858 for the second.

Going from TTAACGAAAACATAGAGCTTTC to AATATGTGTCACCTTGTTCTTG, the sensor-assay potency score (higher = more potent) rises from -0.995 to -0.44.

Going from TTTCTTTGAAATGTCTTGTCAG to TACTTAAACTCTATGTTGCTTT, the sensor-assay potency score (higher = more potent) falls from -0.0889 to -0.452.

Compared with TTCTTTGAAATGTCTTGTCAGG, TTCACAGGAAGCAATCACGAGC is lower in sensor-assay potency score (higher = more potent): -0.54 for the first, -0.769 for the second.

Biological target: DUSP3
Assay: as above
Conditions: shRNA

Going from TTGCCCACGTAGATCCGCGGGG to TAGGCGATAACTAGCGTTGGGG, the sensor-assay potency score (higher = more potent) rises from -0.843 to -0.821.

Going from TCGTTGAGATCCTGCACCGAGA to TAGTCTGTCATTGAGCTGGCAG, the sensor-assay potency score (higher = more potent) rises from -1.55 to -0.572.

Compared with TTGACGTGCATGAAGGACCTGC, TTGACGTCCATCTTCTGCCGCA is lower in sensor-assay potency score (higher = more potent): 0.645 for the first, -0.0981 for the second.

First: AGACTTGACGTCCATCTTCTGC
Second: TTCTTTTGAGCCAAAGCCTGGT
The sensor-assay potency score (higher = more potent) of the first is lower: -1.63 for the first, -0.51 for the second.

Going from TTGGGGAGCGGCTATAACCTTC to ATTGGTGTTGACGTGCATGAAG, the sensor-assay potency score (higher = more potent) rises from -1.39 to -1.24.

Compared with TAGAAGTTGGCATTGGTGTTGA, TATGTGATGCCGGAGTCCTTGT is lower in sensor-assay potency score (higher = more potent): 0.772 for the first, -1.17 for the second.

First: TTGAACTCCTGTGTGTCGTTGG
Second: TGAGGTTGAACTCCTGTGTGTC
The sensor-assay potency score (higher = more potent) of the first is higher: 0.854 for the first, 0.0433 for the second.
